Measurements from PubChem BioAssay (NCI).
The panel holds about 83,000 compounds, 20% with a hit somewhere; the sample as a whole holds those more often.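 Interpretation: 100, growth as untreated; towards 0, rising growth inhibition; 0, no net growth; 0 to -100, cell death. Compounds scoring below 10 were considered active.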 Active and inactive are the calls of the source.

Test system: HL-60(TB) leukemia
Assay: NCI-60 one-dose screen, 48 h (100 = growth as untreated, 0 = no growth, -100 = all killed)
Conditions: 10 µM unless noted

| Compound | growth |
| --- | --- |
| COC(=O)C1=C(C)NC(C)=C(C(=O)OCC(C)C)C1c1ccccc1[N+](=O)[O-] (stereo not given) | 28.9% (inactive) |
| Fc1cccc(Oc2ccc(Nc3ncnc4ccc(OCCCN5CCOCC5)cc34)cc2Cl)c1 | 83.6% (inactive) |
| N#Cc1c(Oc2ccc([N+](=O)[O-])cc2)nc2sc3cc(Cl)ccc3n2c1=N | 151% (inactive) |
| NC1CCC(Nc2nc(NCc3ccc(-c4ccco4)nc3)c3ncn(C4CCCC4)c3n2)CC1 (stereo not given) | -33.3% (active) |
| Cc1cc2cc3c(=O)[nH]c(=O)cc-3n(CC(O)C(O)C(O)CO)c2cc1C (stereo not given) | 102% (inactive) |
| Cc1[nH]c2ccc(F)cc2c1CCNC(=O)C1CCN(C(=O)c2ccc(-c3ccccc3)cc2)CC1 | 55.3% (inactive) |
| CC(=O)C(C(C)=O)c1nc2sc3cc(Cl)ccc3n2c(=N)c1C#N | 112% (inactive) |
| CC1CC(C(C)(C)C)C(=O)C(C(C)(C)C)C1 (stereo not given) | 107% (inactive) |
| O=c1ccc2nc(-c3ccccc3)nn(-c3ccccc3)c-2c1 | -45.5% (active) |
| O=C(CCN1C(=O)/C(=C/c2ccc(O)cc2)SC1=S)Nc1ccc(Cl)cc1 | 65.5% (inactive) |
| CN1CCN(Cc2ccc(NC(=O)c3cncc(C#Cc4ncc5cnccn45)c3)cc2C(F)(F)F)CC1 | 24.8% (inactive) |
| CC1=CC(c2ccco2)=C2C(N)=NNC2N1 (stereo not given) | 106% (inactive) |
| COC(=O)[C@H](Cc1cn(C)cn1)NC(=O)[C@@H](NC(=O)Nc1cc(C(F)(F)F)cc(C(F)(F)F)c1)C(C)(C)C | -56.2% [100 µM] (active) |
| c1ccc(-c2nc(N3CCCNCC3)c3nc(-c4ccccc4)oc3n2)cc1 | -34.6% (active) |
| CC(=O)CC(=O)c1ccccc1.[Cu+2] | 67.2% (inactive) |
| N#C/C(Sc1nc2sc3c(c2c(=O)n1Cc1ccccc1)CCCC3)=C1/SC=C(c2ccc(Cl)cc2)N1c1ccccc1 | 84.3% (inactive) |
| O=C1Nc2ccccc2C12CC(c1ccccc1)=NN2 (stereo not given) | -8.55% (active) |
| COc1ccc(C2CC(c3ccc4ccccc4c3)=NN2/C=C2\SC(=S)N(NC(=O)Cc3ccccc3Nc3c(Cl)cccc3Cl)C2=O)cc1 (stereo not given) | -27.4% (active) |
| COc1cc(CN)ccc1O | 73.9% (inactive) |
| C[C@H](C(=O)N[C@@H](Cc1ccc(-c2ccccc2)cc1)C(=O)NC1CC(C)(C)NC(C)(C)C1)c1ccc(-c2ccccc2)c(F)c1 | -59.1% (active) |

| Compound | growth |
| --- | --- |
| O=C1OCC2=C1C(c1cccc(Cl)c1)c1cc3c(cc1N2CCO)CCC3 (stereo not given) | -26.3% (active) |
| CC(=O)/C(C)=N\OC(=O)Nc1ccccc1 | 102% (inactive) |
| Nc1ccc(NC(=O)c2ccccc2)c2c1C(=O)c1ccccc1C2=O | 135% (inactive) |
| CN(C)Cc1ccc(O)c(C(=O)O)c1 | 107% (inactive) |
| O=C(CSc1nc(-c2ccc(Cl)cc2)cn1-c1ccc(Cl)cc1)c1ccc(Br)cc1 | 97.1% (inactive) |
| COc1ccc2c(c1)C(c1cc(OC)c3c(c1)OCO3)C1=C(COC1=O)N2 (stereo not given) | 4.04% (active) |
| CC(=O)O.CN1[CH-]N(Cc2ccc(C#N)cc2)c2ccccc21.[Ag+] | 102% (inactive) |
| CS(=O)(=O)Nc1cc(-c2ccc3ncnc(Nc4ccc5c(cnn5Cc5ccccc5F)c4)c3c2)cnc1Cl | 22.7% (inactive) |
| S=c1[nH]ccn1-c1ccccc1Cl | 90% (inactive) |
| O=C(O)c1cn(C2CC2)c2cc(N3CCN(C(=O)C[n+]4ccccc4)CC3)c(F)cc2c1=O | 112% (inactive) |
| CC(=O)c1c[nH]c2ccc(-c3ccnc(Nc4ccc(NC(=O)c5cccc(F)c5)c(CN5CCOCC5)c4)n3)cc12 | -24.8% (active) |
| CCOC(=O)NC(Cc1ccccc1)c1ccccc1 (stereo not given) | 94.2% (inactive) |
| CC(=O)Nc1nc(C)c(C(=O)N/N=C/N2CCOCC2)s1 | 188% (inactive) |
| CC(=O)NCCN | 103% (inactive) |
| O=C=NC(c1ccccc1)(c1ccccc1)c1ccccc1 | 102% (inactive) |
| C[n+]1c2ccccc2nc2ccc(NCCO)cc21 | 70.6% (inactive) |
| COc1ccc2c(c1)NC(=O)CN2c1nc(NC2CC2)nc2ccccc12 | -5.55% (active) |
| CC(C)C(=O)Nc1ncc(C(=O)NCCN(Cc2ccccc2)C(=O)c2ccc(S(=O)(=O)Nc3ccccc3)cc2)s1 | 107% (inactive) |
| COc1ccc(/C=C2\Oc3cc(C)c(Cl)cc3C2=O)cc1OC | 100% (inactive) |
| Cc1cccc2c(NCCN(C)C)c3cccc(C(=O)NCCN(C)C)c3nc12 | -8.73% (active) |
